This is one part of the list. The source made the active and inactive calls. Unless noted, no stated cut-off is given here; in the data, active means activation above about 33%; inactive means the rest.
What was measured:
[1] = lowers stimulated NF-kB luciferase signal in Jurkat – cell-based, luminescence, single concentration, T-cell NF-kB inhibitor project, confirmation (AID 435020;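 active means inhibition reaching about 45% at 4 µM in either replicate, limit read from the data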;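 further: plate controls were PMA/ionomycin stimulated DMSO wells for no effect and unstimulated DMSO wells for full effect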); conditions: PMA/ionomycin-induced, 16 h, at 4 µM, stronger effect = higher value
[2] = molecular target: Sentrin-specific protease 8 (Homo sapiens) (UniProt Q96LD8); assay: human SENP8 peptidase blockers, hit retest – biochemical, luminescence, single concentration, confirmation (AID 488912;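 active means mean inhibition across replicates above about 50%, limit read from the data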); conditions: Recombinant SENP8, Z-RLRGG-aminoluciferin luminescence, 60 min; at 12.5 µM; stronger effect = higher value
Sentrin-specific protease 8 (Homo sapiens), sequence (Q96LD8 whole entry, looked up, the tested form may be a part): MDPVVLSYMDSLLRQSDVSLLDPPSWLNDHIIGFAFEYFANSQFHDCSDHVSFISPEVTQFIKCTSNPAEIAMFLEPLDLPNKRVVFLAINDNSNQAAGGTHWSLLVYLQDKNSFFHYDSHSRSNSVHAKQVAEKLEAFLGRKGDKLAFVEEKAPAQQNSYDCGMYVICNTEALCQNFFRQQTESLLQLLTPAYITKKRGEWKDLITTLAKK

[3] = molecular target: Sentrin-specific protease 6 (Homo sapiens) (UniProt Q9GZR1); assay: inhibition of human SENP6 catalytic domain – biochemical, luminescence, single concentration, confirmation (AID 488915;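 active means mean inhibition above about 50% in the one-dose retest, limit read from the data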); conditions: recombinant SENP6, Z-RLRGG-aminoluciferin luminescence; at 12.5 µM; stronger effect = higher value
Sentrin-specific protease 6 (Homo sapiens), sequence (Q9GZR1 628-1112 limits assumed): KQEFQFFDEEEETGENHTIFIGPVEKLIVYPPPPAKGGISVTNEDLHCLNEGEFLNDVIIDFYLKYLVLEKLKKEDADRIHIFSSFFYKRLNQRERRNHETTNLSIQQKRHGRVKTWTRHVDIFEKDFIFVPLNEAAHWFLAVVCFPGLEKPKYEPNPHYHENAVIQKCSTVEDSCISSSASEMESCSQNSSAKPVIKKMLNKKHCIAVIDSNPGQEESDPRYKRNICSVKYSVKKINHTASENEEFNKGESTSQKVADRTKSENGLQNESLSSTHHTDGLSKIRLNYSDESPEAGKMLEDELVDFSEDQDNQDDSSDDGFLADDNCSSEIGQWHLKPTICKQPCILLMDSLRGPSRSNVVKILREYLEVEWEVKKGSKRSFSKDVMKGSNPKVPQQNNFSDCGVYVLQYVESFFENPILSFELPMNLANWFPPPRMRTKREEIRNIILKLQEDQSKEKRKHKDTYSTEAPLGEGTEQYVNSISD

[4] = molecular target: Sentrin-specific protease 7 (Homo sapiens) (UniProt Q9BQF6); assay: human SENP7 peptidase blockers, hit retest – biochemical, luminescence, single concentration, confirmation (AID 488917;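 active means mean inhibition above about 50% in the one-dose retest, limit read from the data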); conditions: recombinant SENP7, Z-RLRGG-aminoluciferin luminescence, 40 min; at 12.5 µM; stronger effect = higher value
Sentrin-specific protease 7 (Homo sapiens), sequence (Q9BQF6 706-1050 limits assumed): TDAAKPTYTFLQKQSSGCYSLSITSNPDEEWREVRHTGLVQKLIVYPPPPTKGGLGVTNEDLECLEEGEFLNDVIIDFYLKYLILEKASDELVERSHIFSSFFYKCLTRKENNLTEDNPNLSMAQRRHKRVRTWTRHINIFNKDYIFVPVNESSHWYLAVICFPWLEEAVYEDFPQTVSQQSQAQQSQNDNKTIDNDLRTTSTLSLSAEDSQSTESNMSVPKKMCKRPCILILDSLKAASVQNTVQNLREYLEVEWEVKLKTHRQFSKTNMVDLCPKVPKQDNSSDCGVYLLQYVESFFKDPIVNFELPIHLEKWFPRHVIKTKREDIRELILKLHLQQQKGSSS

Caspase-3 (Homo sapiens) = Caspase-3 (Homo sapiens) (UniProt P42574); assay: human caspase-3 activity blockade, out-of-family – biochemical, single concentration, selectivity assay for SENP inhibitor project, confirmation (AID 488918;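 active means mean inhibition above about 50%, limit read from the data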;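 further: plate controls were enzyme with DMSO for no effect and wells without caspase-3 for full effect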); conditions: purified caspase-3, Z-DEVD-aminoluciferin luminescence, 60 min; at 12.5 µM; stronger effect = higher value
Caspase-3 (Homo sapiens), sequence (P42574 28-227 limits assumed): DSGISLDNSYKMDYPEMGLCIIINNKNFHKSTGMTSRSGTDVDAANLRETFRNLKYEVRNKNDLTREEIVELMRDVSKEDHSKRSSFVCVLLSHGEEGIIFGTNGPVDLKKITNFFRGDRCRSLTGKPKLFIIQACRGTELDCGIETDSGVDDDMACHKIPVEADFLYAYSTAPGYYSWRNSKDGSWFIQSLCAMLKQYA

[5] = Ultra-Glo luciferase signal interference – biochemical, single concentration, SENP8 reaction pre-completed, artefact control for SENP inhibitor project, confirmation (AID 488919;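 active means mean inhibition above about 50% when retested at one dose, limit read from the data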;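 further: plate controls were DMSO wells with completed reaction for no effect and substrate without enzyme for full effect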); conditions: Pre-incubated SENP8/Z-RLRGG-aminoluciferin, luciferase luminescence interference; at 12.5 µM; stronger effect = higher value
[6] = apoptosome-driven caspase-3 activation blockers – biochemical, fluorescence, DEVD-Rh110, 20 µM, confirmation (AID 504614;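 active means mean inhibition of at least 40% at 20 µM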;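 further: plate controls were DMSO wells for no effect and DEVD-CHO caspase inhibitor control wells for full effect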); conditions: reconstituted apoptosome, caspase-3 DEVD-Rh110 fluorescence; at 20 µM; stronger effect = higher value
[7] = detection-step artefacts after completed caspase reaction – biochemical, fluorescence, Rh110, 20 µM, artefact control for Apaf-1 inhibitor project, confirmation (AID 504615;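 active means signal rise of 40% or more at 20 µM, treated as a fluorescence artifact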); conditions: quenched caspase reaction, at 20 µM, stronger effect = higher value
[8] = molecular target: Carboxy-terminal domain RNA polymerase II polypeptide A small phosphatase 1 (Homo sapiens) (UniProt Q9GZU7); assay: SCP1 melting temperature change from compounds – biophysical, differential scanning fluorimetry, orthogonal assay for Scp-1 inhibitor project, confirmation (AID 540329;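 active means substances whose mean melting-temperature shift, as a percentage of the reference inhibitor's shift, reaches about 5.3%, limit read from the data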;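 further: 0% = Tm of DMSO wells and 100% = Tm with sodium orthovanadate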); conditions: Recombinant SCP1, Sypro Orange thermal shift Tm; at 40 µM; stronger effect = higher value
Carboxy-terminal domain RNA polymerase II polypeptide A small phosphatase 1 (Homo sapiens), sequence (Q9GZU7 76-261 limits assumed): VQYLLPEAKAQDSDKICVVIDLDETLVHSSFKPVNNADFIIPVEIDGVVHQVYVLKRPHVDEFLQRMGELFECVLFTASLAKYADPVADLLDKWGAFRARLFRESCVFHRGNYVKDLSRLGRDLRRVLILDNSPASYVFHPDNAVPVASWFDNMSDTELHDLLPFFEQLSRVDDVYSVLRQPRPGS

[9] = NF-kB reporter suppression in CF airway cells – cell-based, GFP fluorescence, single concentration, confirmation (AID 602472; in the data active means inhibition above about 40%;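 further: stimulus PAF is a Pseudomonas aeruginosa filtrate and not platelet activating factor; plate controls were DMSO wells with stimulus for no effect and unstimulated DMSO wells for full effect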); conditions: KKLEB CF airway cells, PAF-induced NF-kB-GFP fluorescence, overnight; at 5 µM; stronger effect = higher value
[10] = NFkB reporter suppression in cystic fibrosis bronchial cells – cell-based, uHTS hits, panel, cytotoxicity readout, dose response (AID 624344); conditions: CF bronchial epithelial cells, PAF-induced NFkB reporter inhibition, with PAF, run 1; at 79 µM (top of the series) unless noted
[11] = as above; conditions: CF bronchial epithelial cells, PAF-induced NFkB reporter inhibition, with PAF, run 2; at 79 µM (top of the series) unless noted
[12] = PERK-eIF2a-CHOP pathway stimulators, retested – cell-based, CHO-CHOP luciferase reporter, single concentration, confirmation (AID 463112); conditions: CHO-CHOP cells, CHOP-luciferase reporter luminescence; at 10 µM; stronger effect = higher value; percent of tunicamycin response, DMSO as zero;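 further: 0% = DMSO wells and 100% = tunicamycin 10 µg/mL wells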
[13] = molecular target: Protein Mdm4 (Homo sapiens) + E3 ubiquitin-protein ligase Mdm2 (Homo sapiens) (UniProt O15151+Q00987); assay: human Mdm2/MdmX binding disruption – cell-based, luminescence, single concentration, set 2, confirmation (AID 504601;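 active means mean inhibition of the luminescence signal across two replicates at or above 26 percent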); conditions: SaOS-2 split-luciferase Mdm2/MdmX complementation, at 8 µM, stronger effect = higher value
Protein Mdm4 (Homo sapiens) + E3 ubiquitin-protein ligase Mdm2 (Homo sapiens), sequence (O15151 whole entry, looked up): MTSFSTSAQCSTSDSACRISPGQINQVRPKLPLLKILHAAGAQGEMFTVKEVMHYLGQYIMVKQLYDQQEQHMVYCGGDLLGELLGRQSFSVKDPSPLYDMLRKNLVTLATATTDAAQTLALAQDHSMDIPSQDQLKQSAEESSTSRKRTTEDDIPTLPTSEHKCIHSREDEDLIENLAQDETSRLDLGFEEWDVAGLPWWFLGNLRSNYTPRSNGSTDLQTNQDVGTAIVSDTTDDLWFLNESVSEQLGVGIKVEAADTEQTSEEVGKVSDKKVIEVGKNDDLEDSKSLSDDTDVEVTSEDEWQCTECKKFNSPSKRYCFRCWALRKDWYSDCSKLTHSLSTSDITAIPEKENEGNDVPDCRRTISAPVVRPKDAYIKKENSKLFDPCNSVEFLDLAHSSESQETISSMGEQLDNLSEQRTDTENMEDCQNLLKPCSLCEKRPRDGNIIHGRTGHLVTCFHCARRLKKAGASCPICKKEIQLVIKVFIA
Protein Mdm4 (Homo sapiens) + E3 ubiquitin-protein ligase Mdm2 (Homo sapiens), sequence (Q00987 whole entry, looked up): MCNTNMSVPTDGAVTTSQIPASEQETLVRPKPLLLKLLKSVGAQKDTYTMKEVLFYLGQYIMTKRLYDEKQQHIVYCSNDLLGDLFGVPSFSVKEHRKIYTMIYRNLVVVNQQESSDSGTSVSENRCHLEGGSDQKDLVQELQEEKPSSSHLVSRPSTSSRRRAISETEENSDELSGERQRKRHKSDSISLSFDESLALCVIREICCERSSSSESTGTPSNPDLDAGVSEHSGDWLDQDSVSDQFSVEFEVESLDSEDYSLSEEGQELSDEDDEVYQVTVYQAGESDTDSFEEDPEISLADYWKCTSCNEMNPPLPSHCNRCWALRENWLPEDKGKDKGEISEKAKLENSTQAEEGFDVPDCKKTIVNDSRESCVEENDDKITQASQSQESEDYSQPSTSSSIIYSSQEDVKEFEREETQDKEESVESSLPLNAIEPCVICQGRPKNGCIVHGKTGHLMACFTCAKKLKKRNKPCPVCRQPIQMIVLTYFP

[14] = HIF-2a driven luciferase blockers, single dose – luminescence, 786-0 RCC cells, confirmation (AID 651580;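 active means mean inhibition across four replicates of at least 40 percent at the single tested concentration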); conditions: HIF-2a luciferase reporter luminescence, overnight, at 18.8 µM, stronger effect = higher value
[15] = HIF-1a luciferase reporter signal reduction – MiaPaCa-2 cells, single concentration, counter-screen for HIF-2a inhibitor project, confirmation (AID 651589;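 active means mean inhibition of the reporter signal across four replicates at the single tested dose of 50% or more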); conditions: MiaPaCa-2 HIF-1a luciferase reporter, desferoxamine, overnight; at 18.8 µM; stronger effect = higher value
[16] = Brca1-Bard1 BiLC signal decrease – luminescence, single concentration, counter-screen for Mdm2/MdmX interaction inhibitor project, confirmation (AID 504668; call rule not given here); conditions: Brca1/Bard1 bimolecular luciferase complementation counterscreen, at 8 µM, stronger effect = higher value
[17] = molecular target: Tumor necrosis factor receptor superfamily member 10B (Homo sapiens) (UniProt O14763); assay: viability loss of caspase-8 NB7 cells with TRAIL – with/without TRAIL, luminescence panel, confirmation (AID 651596; in the data active means activity above about 50%); conditions: NB7 neuroblastoma + caspase-8, TRAIL sensitization, NB7 Caspase-8, with TRAIL, mean of runs, at 10 µM, stronger effect = higher value
Tumor necrosis factor receptor superfamily member 10B (Homo sapiens), sequence (O14763 whole entry, looked up): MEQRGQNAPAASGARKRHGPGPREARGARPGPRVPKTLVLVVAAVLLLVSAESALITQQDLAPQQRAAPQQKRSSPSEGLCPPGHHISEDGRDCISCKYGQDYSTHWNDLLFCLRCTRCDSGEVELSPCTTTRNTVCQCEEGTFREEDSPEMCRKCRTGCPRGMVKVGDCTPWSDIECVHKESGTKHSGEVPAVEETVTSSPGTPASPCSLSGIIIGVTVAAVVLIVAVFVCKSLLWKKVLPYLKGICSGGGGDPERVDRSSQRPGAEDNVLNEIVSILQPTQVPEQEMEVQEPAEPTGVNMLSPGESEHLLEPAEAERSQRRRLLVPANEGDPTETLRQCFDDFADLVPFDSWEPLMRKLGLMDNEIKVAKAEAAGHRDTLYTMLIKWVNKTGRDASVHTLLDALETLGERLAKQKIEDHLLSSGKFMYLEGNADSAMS

[18] = as above; conditions: NB7 neuroblastoma + caspase-8, without TRAIL, NB7 Caspase-8, without TRAIL, mean of runs, at 10 µM

COc1ccc(N=C(C)c2sc3ccccc3c2O)cc1
inhibition [1]: -7.85% (inactive) | inhibition [2]: 16.5% (inactive) | inhibition [3]: 19.5% (inactive) | inhibition [4]: 14.7% (inactive) | inhibition (Caspase-3 (Homo sapiens)): 9.6% (inactive) | inhibition [5]: -5.1% (inactive)

Cc1c(C(=O)Nc2ccccn2)oc2ccc(Br)cc12
inhibition [1]: -77.2% (inactive) | inhibition [2]: 14.3% (inactive) | inhibition [3]: 18.5% (inactive) | inhibition [4]: 27.6% (inactive) | inhibition (Caspase-3 (Homo sapiens)): 22.7% (inactive) | inhibition [5]: 17.1% (inactive)

Cc1nc(NC(=O)c2ccc3c(c2)OCCO3)ccc1Br
inhibition [1]: -134% (inactive) | inhibition [2]: 82.6% (active) | inhibition [3]: 80.5% (active) | inhibition [4]: 96.2% (active) | inhibition (Caspase-3 (Homo sapiens)): 74% (active) | inhibition [5]: 64.5% (active)

O=C(Nc1ccccc1)Nc1nc2ccccc2s1
inhibition [1]: -117% (inactive) | inhibition [2]: 17.8% (inactive) | inhibition [3]: 29% (inactive) | inhibition [4]: 25.6% (inactive) | inhibition (Caspase-3 (Homo sapiens)): 44.9% (inactive) | inhibition [5]: 22.6% (inactive)

O=C(Nc1ccc2sc3ccccc3c(=O)c2c1)c1ccccc1Cl
inhibition [1]: -104% (inactive) | inhibition [2]: 6.3% (inactive) | inhibition [3]: 0% (inactive) | inhibition [4]: 13.5% (inactive) | inhibition (Caspase-3 (Homo sapiens)): 24.3% (inactive) | inhibition [5]: 4.3% (inactive)

Cc1noc(C)c1/C=N/Nc1ccc2ccccc2n1
inhibition [1]: -102% (inactive) | inhibition [2]: -12.5% (inactive) | inhibition [3]: -9% (inactive) | inhibition [4]: 6.7% (inactive) | inhibition (Caspase-3 (Homo sapiens)): 6.2% (inactive) | inhibition [5]: -1.9% (inactive)

O=C(c1cnn(-c2ccc(Cl)cc2)c1)c1ccccc1O
inhibition [1]: -109% (inactive) | inhibition [2]: 11.7% (inactive) | inhibition [3]: 95.3% (active) | inhibition [4]: 78.6% (active) | inhibition (Caspase-3 (Homo sapiens)): 73.5% (active) | inhibition [5]: 56.5% (active)

Cn1c(-c2ccc(C(=O)c3ccccc3)s2)nc2ccccc21
inhibition [1]: -108% (inactive) | inhibition [2]: 0% (inactive) | inhibition [3]: 11.3% (inactive) | inhibition [4]: 17.8% (inactive) | inhibition (Caspase-3 (Homo sapiens)): 23% (inactive) | inhibition [5]: 8.8% (inactive)

COc1cc(/C=N/O)ccc1OCc1ccc([N+](=O)[O-])cc1
inhibition [1]: -119% (inactive)

CCOc1[nH]n(-c2ccc(Cl)cc2)c(=O)c1C=Nc1ccc(O)cc1
inhibition [6]: 14.8% (inactive) | activation (fluorescence interference) [7]: 5.36% (inactive)

NC(N)=N/N=C/c1ccc(OCc2ccc(Cl)cc2Cl)cc1
inhibition [6]: 35.8% (inactive) | activation (fluorescence interference) [7]: -0.23% (inactive)

Cc1cc(C(=O)OCC(=O)NCc2ccco2)c(C)n1-c1ccccc1
thermal shift relative to vanadate control [8]: -3.06% (inactive)

N/C(=N\OC(=O)N1c2ccccc2Sc2ccccc21)c1ccc(Br)cc1
thermal shift relative to vanadate control [8]: -22.1% (inactive)

COc1ccccc1-n1nnnc1S(=O)(=O)Cc1ccc(Cl)cc1
inhibition [9]: 99.1% (active) | inhibition [10]: 110% | inhibition [11]: 104%

COc1ccc(C2=Nn3c(nnc3-c3ccccc3OC)SC2)cc1OC1CCCC1
inhibition [9]: 98.4% (active) | inhibition [10]: 98.7% | inhibition [11]: 118% [at 39.5 µM]

O=[N+]([O-])c1ccc(C=Nc2ccc(Cl)cc2Cl)s1
activation [12]: 74.2% (active) | inhibition [2]: 9.7% (inactive) | inhibition [3]: 19.4% (inactive) | inhibition [4]: 18.5% (inactive) | inhibition (Caspase-3 (Homo sapiens)): 7.4% (inactive) | inhibition [5]: 8.1% (inactive)

CSc1nc(-c2ccccc2)nc(C(Cl)Cl)n1
activation [12]: 28.5% (inactive) | inhibition [13]: 97.7% (active) | inhibition [14]: 59.7% (active) | inhibition [15]: 105% (active)

O=C1Nc2ccc(Br)cc2/C1=N/N=C/C1=C(N2CCOCC2)C(=C\c2ccccc2)/CC1
activation [12]: 53.4% (active)

Nc1nc(CC(=O)CSc2ccc(Cl)cc2)nc(Nc2ccc(F)cc2)n1
activation [12]: 40% (active) | inhibition [16]: 29.2% (active)

N#Cc1cccc(NC(=O)COC(=O)c2ccccc2C(=O)c2ccc(Cl)c([N+](=O)[O-])c2)c1
activation [12]: 26.1% (inactive) | inhibition [13]: 103% (active) | inhibition [9]: 108% (active) | inhibition [14]: 55.9% (active) | inhibition [15]: 108% (active) | inhibition [10]: 103% | inhibition [11]: 111%

S=C1SCN(CCN2CCOCC2)CN1Cc1ccccc1
activation [12]: 102% (active)

COc1cccc2sc(Nc3nc(C)c(C(C)=O)s3)nc12
activation [12]: 58.5% (active) | inhibition [2]: 51.3% (active) | inhibition [3]: 47.9% (inactive) | inhibition [4]: 83.9% (active) | inhibition (Caspase-3 (Homo sapiens)): 56.6% (active) | inhibition [5]: 72.3% (active)

CCOC(=O)c1cnc(Nc2nc3ccccc3o2)nc1CSC(=S)N1CCCCC1
activation [12]: 92.7% (active)

CCOC(=O)c1sc(NC(=O)CCN2CCOCC2)c(C(=O)OCC)c1C
activation [12]: -1.25% (inactive)

CCc1ccc2c(c1)C1(NN=C(c3ccccc3)S1)C(=O)N2 (stereo not drawn)
activation [12]: 98.4% (active)

O=C1CC(c2cccc(Cl)c2)CC(O)=C1C=Nc1ccccc1 (stereo not drawn)
activation [12]: 70.8% (active)

Cc1cc(N/N=C\c2ccc(Br)cc2)nc(-n2nc(C)cc2C)n1
activation [12]: 12.3% (inactive)

CCc1nn(-c2cc(Oc3cccc4ccccc34)nc(-c3ccccc3)n2)c(N)c1C#N
activation [12]: 40.1% (active)

CCCc1cc(=S)n2c([nH]c3ccccc32)c1C#N
activation [12]: -0.45% (inactive)

COc1cc(/C=C2/C(=O)ON=C2C)ccc1OCc1ccccc1F
activation [12]: 3.58% (inactive)

CSc1nnc(NC(=O)c2nc(S(=O)(=O)Cc3ccc(C)cc3)ncc2Cl)s1
activation [12]: 87% (active) | inhibition [13]: 100% (active) | activity [17]: 74.5% | activity [18]: 82.2%

Cc1cccc(C)c1NC(=O)C(Cl)C(=O)c1ccccc1 (stereo not drawn)
activation [12]: 85.6% (active)

COc1ccc2c(c1OC)C(=O)OC2Nc1nc(-c2ccccc2)cs1 (stereo not drawn)
activation [12]: 29.9% (inactive) | inhibition [13]: 103% (active) | inhibition [9]: 106% (active) | inhibition [14]: 26% (inactive) | inhibition [15]: 105% (active) | inhibition [10]: 109% | inhibition [11]: 103%

Oc1c(CN2CCN(c3ccc(F)cc3)CC2)cc(Cl)c2cccnc12
activation [12]: 196% (active) | inhibition [16]: 25.7% (active)

COc1ccc(C(=O)NCC(=O)N/N=C/c2ccc([N+](=O)[O-])o2)cc1OC
activation [12]: 35.6% (active)

OCCNc1nc(Nc2ccc(Cl)c(Cl)c2)nc2ccccc12
activation [12]: 41% (active) | inhibition [16]: 24.3% (active) | inhibition [9]: 81.5% (active) | inhibition [10]: 110% | inhibition [11]: 105%

CC(C)(C)C(=O)OCc1nc(-c2ccc(O)c(O)c2)cs1
activation [12]: 144% (active)

CCCCCC(=O)Nc1ccc(C(=O)N/N=C/c2ccc([N+](=O)[O-])cc2)cc1
activation [12]: 79% (active)

Cc1c(NC(=O)CSc2cccc3cccnc23)c(=O)n(-c2ccccc2)n1C
activation [12]: 123% (active)

O=C(CSc1cccc2cccnc12)N/N=C/c1cccnc1
activation [12]: 265% (active)

CC1(C)CCSC(/C=C/c2ccccc2)=N1
activation [12]: 68% (active) | inhibition [16]: 30.5% (active) | inhibition [9]: -24.9% (inactive)

CC(C)(C)Nc1nc(-c2ccccn2)nc2ccccc12
activation [12]: 20.4% (inactive) | inhibition [16]: 23.3% (active)

CC1CC2=C(CC1/C=N/NC(N)=S)C(C)(C)CCC2 (stereo not drawn)
activation [12]: 29.4% (inactive)

COc1ccccc1N=Cc1c(O)c2ccccc2oc1=O
activation [12]: 124% (active) | inhibition [2]: 43.2% (inactive) | inhibition [3]: 53.7% (active) | inhibition [4]: 49.6% (inactive) | inhibition (Caspase-3 (Homo sapiens)): 19.3% (inactive) | inhibition [5]: 27.7% (inactive)

CCOc1ccc2nc(Cl)c(C3CC(c4ccccc4)=NN3C(=O)c3cccs3)cc2c1 (stereo not drawn)
activation [12]: -1.15% (inactive)
